According to PubChem BioAssay (Tox21):
Records with an inconclusive call do not appear. Active and inactive are the calls of the source. Calls come from the whole dose curve; as a rule, active = well fitted cell-killing curve with a large enough effect in the repeat runs; inconclusive = weak or mixed curves; inactive = flat fitted curve, though single readings scatter.

test: qHTS assay to identify small molecule antagonists of the estrogen related receptor (ERR) signaling pathway from Tox21 library - cell viability counter screen (AID 1224834); conditions: ERR reporter cells viability, CellTiter-Fluor, 17.5 h; series mostly up to 92.4 µM; viability change, negative = cytotoxic: at the top concentration; note: nearly all actives have a fitted effect of over 30% in size
Text: National Center for Advancing Translational Sciences [NCATS]
NIH Chemical Genomics Center [NCGC]
U.S. Environmental Protection Agency [EPA]
National Institutes of Environmental Health Sciences [NIEHS]
National Toxicology Program [NTP]
U.S. Food and Drug Administration [FDA]
Estrogen related receptors (ERRs), the first orphan nuclear receptors discovered, play an important role in the control of cellular energy metabolism. ERRs are required for high-energy production in response to the environmental challenges. ERR-alpha was also identified as an adverse marker for breast cancer progression; ERR-alpha-positive tumors have a poor prognosis. To screen and to identify environmental compounds that perturb the ERR signaling pathways could provide valuable information for potential therapeutic or preventive measures in the treatment of metabolic disease. To differentiate true ERR antagonists or agonist from cytotoxic substances, the assay is multiplexed with cell viability assay.
Tox21 Assay Protocol Summary:
The ERR cells were dispensed at 2,000 cells/5 ul/well in 1536-well white plates using a Multidrop dispenser. After the assay plates were incubated at a 37 C/5% CO2 incubator for 6 hours, 23 nL of compounds dissolved in DMSO, positive and negative controls or DMSO only was transferred to the assay plate by a pin tool. The plates were incubated at 37 C for 17.5 hours. 1 ul/well of CellTiter-Fluor reagent was added into the assay plates using a Flying Reagent Dispenser. After 30-minute incubation at 37 C/5% CO2, the fluorescence intensity in the plates was measured using a ViewLux plate reader.
% is set by controls: 0 for no effect and ±100 for the full control effect.

Which “viability change, negative = cytotoxic” value does the source give for `CC(C)CCOC(=O)CC(C)C` here?
Its value is -1.98% (inactive).

For `C[N+](C)(C)CC[N+]1(C)Cc2c(Cl)c(Cl)c(Cl)c(Cl)c2C1`, which “viability change, negative = cytotoxic” value is on record?
The value was 0.648% [at 42.5 µM] (inactive).

Which “viability change, negative = cytotoxic” value does the source give for `COc1ccc2cc(C=O)ccc2c1` here?
Its value is 5.82% [at 42.5 µM] (inactive).

With `CC(CCO)CCCC(C)(C)O` (stereo not given) as the molecule, how does the “viability change, negative = cytotoxic” value read?
The value was 2.79% (inactive).

Which “viability change, negative = cytotoxic” value does the source give for `CO[Si](CCCNCCC[Si](OC)(OC)OC)(OC)OC` here?
Its value is 0.267% (inactive).

For `CNC(=O)c1c(I)c(NC(=O)CCCCC(=O)Nc2c(I)c(C(=O)O)c(I)c(C(=O)NC)c2I)c(I)c(C(=O)O)c1I`, which “viability change, negative = cytotoxic” value is on record?
The value was 0.542% [at 42.5 µM] (inactive).

Which viability change, negative = cytotoxic does the source give for `NCC[C@H](O)C(=O)N[C@@H]1C[C@H](N)[C@@H](O[C@H]2O[C@H](CN)[C@@H](O)[C@H](O)[C@H]2O)[C@H](O)[C@H]1O[C@H]1O[C@H](CO)[C@@H](O)[C@H](N)[C@H]1O` here?
The viability change, negative = cytotoxic was 0.879% [at 0.349 µM] (inactive).

For `N[C@@H](CS)C(=O)O`, which “viability change, negative = cytotoxic” value is on record?
The value was 1.85% (inactive).

For `CC(C)(O)C(=O)c1ccc(OCCO)cc1`, which “viability change, negative = cytotoxic” value is on record?
The value was -1.03% (inactive).

With `CCOC(=O)[C@H](CCc1ccccc1)N[C@@H](C)C(=O)N1CCC[C@H]1C(=O)O` as the molecule, how does the “viability change, negative = cytotoxic” value read?
Its value is 1.21% [at 42.5 µM] (inactive).

For `CC(C)COC(=O)c1ccccc1O`, which “viability change, negative = cytotoxic” value is on record?
The value was 5.01% (inactive).

With `CCCCN(CCO)CCO` as the molecule, how does the “viability change, negative = cytotoxic” value read?
Its value is 5.54% (inactive).

Which “viability change, negative = cytotoxic” value does the source give for `COC(=O)C1=C(C)NC(C)=C(C(=O)OCC(C)=O)C1c1ccccc1[N+](=O)[O-]` (stereo not given) here?
The value was -9.01% [at 42.5 µM] (inactive).

Which “viability change, negative = cytotoxic” value does the source give for `CC1=CCC2C(C1)C2(C)C` (stereo not given) here?
Its value is -4.05% (inactive).

For `COc1ccc(NC(C)=O)cc1`, which “viability change, negative = cytotoxic” value is on record?
The value was 0.164% (inactive).

For `O=C(O)C1CCC1`, which “viability change, negative = cytotoxic” value is on record?
The value was 3.17% [at 42.5 µM] (inactive).

With `Cc1cc(C)c(NC(=O)CN(CC(=O)O)CC(=O)O)c(C)c1Br` as the molecule, how does the “viability change, negative = cytotoxic” value read?
Its value is 5.86% [at 42.5 µM] (inactive).

Which “viability change, negative = cytotoxic” value does the source give for `CCCC=O` here?
The value was 4.93% (inactive).

Which “viability change, negative = cytotoxic” value does the source give for `CCCOCC(C)OCC(C)O` (stereo not given) here?
Its value is 5.43% (inactive).

Which “viability change, negative = cytotoxic” value does the source give for `CCCCCCCCCCCCCCCCCC(=O)OCCCCCCCCCCCCCC(C)C` here?
Its value is -0.425% (inactive).

For `C=C(C)C1CC=C(C)C(O)C1` (stereo not given), which “viability change, negative = cytotoxic” value is on record?
The value was 3.26% (inactive).

With `CCOC(=O)Cn1c(=O)sc2cccc(Cl)c21` as the molecule, how does the “viability change, negative = cytotoxic” value read?
The value was -0.908% (inactive).

For `NC(=O)Nc1nc2ccccc2[nH]1`, which “viability change, negative = cytotoxic” value is on record?
Its value is 0.305% (inactive).

Which “viability change, negative = cytotoxic” value does the source give for `NS(=O)(=O)c1cc(C2(O)NC(=O)c3ccccc32)ccc1Cl` (stereo not given) here?
The value was 0.564% [at 42.5 µM] (inactive).

With `FC(F)(F)C(F)(F)C(F)(F)C(F)(F)C(F)(F)C(F)(F)C(F)(F)C(F)(F)C(F)(F)C(F)(F)F` as the molecule, how does the viability change, negative = cytotoxic read?
Its viability change, negative = cytotoxic is 3.38% [at 8.39 µM] (inactive).

For `CC(C)=CCC/C(C)=C/C(=O)O`, which “viability change, negative = cytotoxic” value is on record?
The value was 1.8% (inactive).

With `C#CC(C)(O)CC(C)C` (stereo not given) as the molecule, how does the “viability change, negative = cytotoxic” value read?
The value was 2.24% (inactive).

Which “viability change, negative = cytotoxic” value does the source give for `C=C(C)C(=O)NCCCN(C)C` here?
The value was 8.1% (inactive).

With `Nc1ccn(C2CO[C@H](CO)O2)c(=O)n1` (stereo not given in full) as the molecule, how does the “viability change, negative = cytotoxic” value read?
Its value is -2.31% [at 42.5 µM] (inactive).

Which “viability change, negative = cytotoxic” value does the source give for `Cc1cc(C)cc(OCC2CNC(=O)O2)c1` (stereo not given) here?
The value was -2.96% [at 42.5 µM] (inactive).

For `COC(=O)CCCC(=O)O`, which “viability change, negative = cytotoxic” value is on record?
The value was 3.08% (inactive).

For `Cc1ccc(Nc2ccc(O)c3c2C(=O)c2ccccc2C3=O)cc1`, which “viability change, negative = cytotoxic” value is on record?
Its value is -2.05% (inactive).

Which “viability change, negative = cytotoxic” value does the source give for `CCN1CCN(c2cc3c(cc2F)c(=O)c(C(=O)O)cn3C2CC2)CC1` here?
Its value is 1.9% [at 42.5 µM] (inactive).

For `Oc1cc(O)c2c(c1)O[C@H](c1ccc(O)c(O)c1)[C@H](O)C2`, which “viability change, negative = cytotoxic” value is on record?
The value was 1.94% [at 42.5 µM] (inactive).

For `O=C1OC(=O)c2cc([N+](=O)[O-])ccc21`, which “viability change, negative = cytotoxic” value is on record?
The value was 0.43% (inactive).

For `NC(=O)c1c(Cl)cccc1Cl`, which “viability change, negative = cytotoxic” value is on record?
The value was -0.432% (inactive).

For `NC(N)=NS(=O)(=O)c1ccc(N)cc1`, which “viability change, negative = cytotoxic” value is on record?
The value was 1.72% [at 42.5 µM] (inactive).

Which “viability change, negative = cytotoxic” value does the source give for `CCCCCCCCCCCl` here?
The value was 5.46% (inactive).

Which “viability change, negative = cytotoxic” value does the source give for `Cc1c(C)n(CCN(C)C)c2ccc(C(=O)OCCN(C)C)cc12` here?
Its value is -16.8% [at 42.5 µM] (inactive).

Which “viability change, negative = cytotoxic” value does the source give for `C=CC(=O)N1CCOCC1` here?
The value was 1.95% (inactive).
